{"source": "PubChem BioAssay (NCATS)", "note": "Results filed as inconclusive are left out. A number with no mark means an inactive call. Calls of active or inactive are those of the source. Calls follow the shape of the dose curve; as a rule, active = well fitted curve in the direction sought with a large enough effect; inconclusive = small, poorly fitted or top-dose-only effect, or another doubt; inactive = no such curve, though single readings can be large; an effect the other way counts as inactive or inconclusive. % is scaled to controls: 0 for no effect and ±100 for the full control effect."}
{"assay": "qHTS assay to identify small molecule inhibitors of chordoma cells - UCH-1 (AID 1259355); also: nearly all actives have a fitted effect of over 55% in size; also: potency is read from the fitted curve at half-maximal effect", "conditions": "UCH-1 chordoma viability, CellTiter-Glo, 48 h, combination, with auranofin plus four topoisomerase inhibitors; series mostly up to 46.1 µM; activity, negative = inhibition: at the top concentration", "how_it_was_run": "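Seed 800 cells per well; incubate overnight at 37 C, 5% CO2. Add test compounds (15 concentrations), then the auranofin–topoisomerase-agent combination. Incubate 48hr, add CellTiter-Glo, wait 30min, read luminescence.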"}
{"smiles": "C[C@@H]1C/C=C/C=C/C=C/C=C/[C@H](O[C@@H]2O[C@H](C)[C@@H](O)[C@H](N)[C@@H]2O)C[C@@H]2O[C@](O)(C[C@@H](O)C[C@H]3O[C@@H]3/C=C/C(=O)O1)C[C@H](O)[C@H]2C(=O)O", "activity, negative = inhibition": "-0.167%"}
{"smiles": "C[Se]CC[C@H](N)C(=O)O", "activity, negative = inhibition": "-4.1%"}
{"smiles": "CCOc1ccc(S(=O)(=O)O)c2cccnc12", "activity, negative = inhibition": "-3.64%"}
{"smiles": "CCN1\\C(=C/C=C/C=C/c2sc3ccccc3[n+]2CC)Sc2ccccc21", "Potency": "14.1 µM (active)"}
{"smiles": "Cc1cc(-c2ccc(N=Nc3ccc4c(S(=O)(=O)O)cc(S(=O)(=O)O)c(N)c4c3O)c(C)c2)ccc1N=Nc1ccc2c(S(=O)(=O)O)cc(S(=O)(=O)O)c(N)c2c1O", "activity, negative = inhibition": "-28.8%"}
{"smiles": "CSc1nc2cc(Oc3cccc(Cl)c3Cl)c(Cl)cc2[nH]1", "activity, negative = inhibition": "-6.12%"}
{"smiles": "O=C(CCCN1CCC(C(=O)c2ccc(F)cc2)CC1)c1ccc(F)cc1", "activity, negative = inhibition": "-6.59%"}
{"smiles": "c1ccc(-n2cnnn2)cc1", "activity, negative = inhibition": "-19.5%"}
{"smiles": "CCCCCCCCCCCCCCCCOCCOCCOCCOCCOCCOCCOCCOCCOCCOCCOCCOCCOCCOCCOCCOCCOCCOCCOCCOCCO", "Potency": "35.5 µM (active)"}
{"smiles": "CN[C@@H]1[C@@H](O)[C@@H](O[C@@H]2[C@@H](O)[C@H](OC3OC(CN)=CCC3N)[C@@H](N)C[C@H]2N)OC[C@]1(C)O", "note": "(stereo partly drawn)", "activity, negative = inhibition": "-17.5% [at 20.6 µM]"}
{"smiles": "NCC[C@H](O)C(=O)N[C@@H]1C[C@H](N)[C@@H](O[C@H]2O[C@H](CN)CC[C@H]2N)[C@H](O)[C@H]1O[C@H]1O[C@H](CO)[C@@H](O)[C@H](N)[C@H]1O", "activity, negative = inhibition": "-10.6%"}
{"smiles": "CCCCC[C@H](O)/C=C/[C@H]1[C@H](O)CC(=O)[C@@H]1CCCCCCC(=O)O", "activity, negative = inhibition": "-15.2% [at 20.6 µM]"}
{"smiles": "O=C(O)/C=C/C(=O)Nc1ccc(S(=O)(=O)Nc2nccs2)cc1", "activity, negative = inhibition": "-3.03%"}
{"assay": "qHTS assay to identify small molecule inhibitors of chordoma cells - UCH-2 (AID 1259356)", "conditions": "UCH-2 chordoma viability, CellTiter-Glo ATP luminescence, 48 h; series mostly up to 46.1 µM; activity change, negative = inhibition: at the top concentration"}
{"smiles": "O=C(CCCCCCCCCCCCC1CCCC1)Nc1ccc(S(=O)(=O)c2ccc(NC(=O)CCCCCCCCCCCCC3CCCC3)cc2)cc1", "activity change, negative = inhibition": "-0.546%"}
{"smiles": "CC(C)C[C@H](NC(=O)[C@@H](COC(C)(C)C)NC(=O)[C@H](Cc1ccc(O)cc1)NC(=O)[C@H](CO)NC(=O)[C@H](Cc1c[nH]c2ccccc12)NC(=O)[C@H](Cc1cnc[nH]1)NC(=O)[C@@H]1CCC(=O)N1)C(=O)N[C@@H](CCCN=C(N)N)C(=O)N1CCC[C@H]1C(=O)NNC(N)=O", "activity change, negative = inhibition": "13.3%"}
{"smiles": "CCCCCCCCCCCCCCCCCC(=O)OCC(C)O", "note": "(stereo not drawn)", "activity change, negative = inhibition": "1.51%"}
{"smiles": "O=[N+]([O-])c1c(Cl)cccc1-c1c[nH]cc1Cl", "activity change, negative = inhibition": "5.77%"}
{"smiles": "CCN(CC)CCOc1ccc2nc(N(C)C)sc2c1", "activity change, negative = inhibition": "-0.444%"}
{"smiles": "CC(C)(C)c1ccc(CN2CCN(C(c3ccccc3)c3ccc(Cl)cc3)CC2)cc1", "note": "(stereo not drawn)", "activity change, negative = inhibition": "17.4%"}
{"smiles": "C=CCN1CCCC1CNC(=O)c1cc(S(N)(=O)=O)cc(OC)c1OC", "note": "(stereo not drawn)", "activity change, negative = inhibition": "-1.92%"}
{"smiles": "O=C1N=C2SCCN2C(=O)C1Cc1ccc(Cl)cc1", "note": "(stereo not drawn)", "activity change, negative = inhibition": "4.51%"}
{"smiles": "CN(C)CCOc1ccc(/C(=C(/CCCl)c2ccccc2)c2ccccc2)cc1", "activity change, negative = inhibition": "-3.29%"}
{"smiles": "CCCCC[C@H](O)/C=C/[C@H]1[C@H](O)CC(=O)[C@@H]1C/C=C\\CCCC(=O)O", "activity change, negative = inhibition": "-6.22%"}
{"smiles": "CO/N=C(\\C(=O)N[C@@H]1C(=O)N2C(C(=O)O)=C(C[N+]3(C)CCCC3)CS[C@H]12)c1csc(N)n1", "activity change, negative = inhibition": "4.55%"}
{"smiles": "COC1=C(OC)C(=O)C(C/C=C(\\C)CC/C=C(\\C)CC/C=C(\\C)CC/C=C(\\C)CC/C=C(\\C)CC/C=C(\\C)CC/C=C(\\C)CC/C=C(\\C)CC/C=C(\\C)CCC=C(C)C)=C(C)C1=O", "activity change, negative = inhibition": "-0.47%"}
{"smiles": "[O]=[Bi][O]C(=O)[O][Bi]=[O]", "activity change, negative = inhibition": "1.54%"}
{"smiles": "FC(F)(F)C(F)(F)C(F)(F)C(F)(F)C(F)(F)C(F)(F)F", "activity change, negative = inhibition": "7.22%"}
{"smiles": "OCCN1CCN(CC/C=C2/c3ccccc3Sc3ccc(Cl)cc32)CC1", "activity change, negative = inhibition": "-1.42% [at 20.6 µM]"}
{"smiles": "C=CC(=O)O", "activity change, negative = inhibition": "5.8%"}
{"smiles": "CC(=C\\c1ccccc1)/C=C1/SC(=S)N(CC(=O)O)C1=O", "activity change, negative = inhibition": "8.41%"}
{"smiles": "CC12CCC(C[N+](C)(CCC[N+](C)(C)C)C1)C2(C)C", "note": "(stereo not drawn)", "activity change, negative = inhibition": "-1.76%"}
{"smiles": "O=S(=O)(O)CC(S)CS", "note": "(stereo not drawn)", "activity change, negative = inhibition": "-5.58%"}
{"smiles": "NC[C@@H]1CC[C@@H](N)[C@@H](O[C@H]2[C@H](O)[C@@H](O[C@H]3O[C@H](CO)[C@@H](O)[C@H](N)[C@H]3O)[C@H](N)C[C@@H]2N)O1", "activity change, negative = inhibition": "4.05%"}
{"smiles": "CCOC(=O)[C@@H](N)CS", "activity change, negative = inhibition": "6.87%"}
{"smiles": "CCC(Oc1ccccc1)C(=O)N[C@@H]1C(=O)N2[C@@H]1SC(C)(C)[C@@H]2C(=O)O", "note": "(stereo partly drawn)", "activity change, negative = inhibition": "11.3%"}
{"smiles": "COc1ccccc1N1CCN(CCCC(=O)c2ccc(F)cc2)CC1", "activity change, negative = inhibition": "-0.29%"}
{"smiles": "CC(C)(C)NCC(O)CSc1nc(-c2ccc(C(N)=O)s2)cs1", "note": "(stereo not drawn)", "activity change, negative = inhibition": "-2.18%"}
{"smiles": "CC(C)(C)CC(C)(C)c1cc(Cc2cc(C(C)(C)CC(C)(C)C)cc(-n3nc4ccccc4n3)c2O)c(O)c(-n2nc3ccccc3n2)c1", "activity change, negative = inhibition": "-28%"}
